# Tests used:
# Details in all cases: concentration: 1 μM, replicates: in singlicate; n = 1
# MET = test system: MET
# MINK = test system: T1, MINK
# T1 construct: gene MINK1
# MKK7 = test system: MKK7
# MKNK1 = test system: MKNK1
# MKNK2 = test system: MKNK2
# MLCK = test system: T2, MLCK
# T2 construct: gene MYLK3
# MLK1 = test system: T3, MLK1
# T3 construct: gene MAP3K9
# MLK2 = test system: MLK2
# MLK3 = test system: MLK3
# MRCKA = test system: MRCKA
# 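Also: KINOMEscan kinase panel screen.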
SMILES,%Inh (MET) [%],%Inh (MINK) [%],%Inh (MKK7) [%],%Inh (MKNK1) [%],%Inh (MKNK2) [%],%Inh (MLCK) [%],%Inh (MLK1) [%],%Inh (MLK2) [%],%Inh (MLK3) [%],%Inh (MRCKA) [%]
COc1cc2nccc(Nc3ccc(OCc4ccc(NC(C)=O)cc4)cc3)c2cc1OC.Cl [GW440135],0,70,27,6,15,0,0,2,14,9
CCC(=O)c1c(-c2ccccc2)c2cc(Cl)ccc2c(=O)n1Cc1cc(S(C)(=O)=O)n(CC(F)F)n1,6,0,0,0,0,0,42,0,0,0
Cc1nc(N(C)[C@H]2CN(C(=O)CC#N)CC[C@H]2C)c2cc[nH]c2n1,0,0,0,0,0,0,0,11,0,0

# From publication PMC5540273 (PLoS ONE, 2017)
